Data reported in PubChem BioAssay (Tox21).
“And” between values parts separate entries of the source, which are not always exact repeats. Equal values may be shown once. Inconclusive results are not listed. A call without a number means that no potency is given here. The source made the active and inactive calls. Calls follow the shape of the dose curve; as a rule, active = well fitted cell-killing curve with a large enough effect in the repeat runs; inconclusive = weak or mixed curves, or effect the other way; inactive = no such curve, though single readings can be large or run the other way.

Test: Caspase-3/7 induction in CHO-K1 cells by small molecules, qHTS cell viability counter screen (AID 1346979); also: nearly all actives have a fitted effect of over 35% in size
Conditions: CellTiter-Fluor fluorescence, 17 h; series mostly up to 92.4 µM
From the text: National Center for Advancing Translational Sciences [NCATS]
NIH Chemical Genomics Center [NCGC]
U.S. Environmental Protection Agency [EPA]
National Institutes of Environmental Health Sciences [NIEHS]
National Toxicology Program [NTP]
U.S. Food and Drug Administration [FDA]
Apoptosis is a process of programmed cell death and plays a central role in the development of multicellular organisms. It is a highly regulated process and induces cell death by activating caspases, which are the members of cysteine aspartic acid-specific protease (caspase) family. Caspases involved in apoptosis are classified by their mechanism of action as initiator caspases (caspase-2, -8, -9 and -10) and executioner caspases (caspase-3, -6, and -7). Inhibition of apoptosis results in number of cancers, autoimmune diseases, inflammatory diseases and viral infection. To identify small molecule compounds that induce apoptosis, a homogeneous, luminescent Caspase-Glo 3/7 assay was used. Wild type CHO-K1 cells were used to screen Tox21 libraries for identifying caspase-3/7 activity inducers. Also cytotoxicity of the compounds was tested in parallel by measuring the cell viability using CellTiter-Fluor assay system in the same wells.
Tox21 Assay Protocol Summary:
CHO-K1 cells were dispensed at 1,500 per well in 5uL of culture medium into white solid bottom 1536-well plates (Corning Life Sciences, Corning, NY) using a Multidrop Combi (Thermo Scientific, Waltham, MA) dispenser. The assay plates were incubated at 37 C and 5% CO2 for 5hr, and then 23nL of compounds dissolved in DMSO and positive control were transferred using a Pintool station (Wako, San Diego, CA). The assay plates were incubated at 37C and 5% CO2 for 17hr. For cytotoxicity read, after 16hr incubation at 37C, 1uL CellTiter-Fluor reagent (Promega Corporation, Madison, WI) was added to each well of the assay plates using Flying Reagent Dispenser (FRD, Aurora Discovery, San Diego, CA). After 1hr incubation at 37C and 5% CO2, the fluorescence signal was quantified using a ViewLux plate reader (PerkinElmer, Shelton, CT).
Potency is read from the fitted curve at half-maximal effect.

Q: With CCOP(=O)(CN(CCO)CCO)OCC as the compound, how does the Potency read?
A: The Potency was “inactive”.

Q: With [O-][Br+2]([O-])O as the compound, how does the Potency read?
A: The Potency was “inactive”.

Q: With CCOC(=O)C(SP(=S)(OC)OC)c1ccccc1 (stereo not given) as the compound, how does the Potency read?
A: Its Potency is “inactive”.

Q: Which Potency does the source give for CC(C)(C)c1cc(O)ccc1O here?
A: Its Potency is 43.3 µM (active) and 61.1 µM (active).

Q: Which Potency does the source give for CCN[C@H](C)Cc1cccc(C(F)(F)F)c1 here?
A: Its Potency is “inactive”.

Q: For ClC1=C(Cl)C2(Cl)C(CBr)CC1(Cl)C2(Cl)Cl (stereo not given), which Potency is on record?
A: Its Potency is “inactive”.

Q: With ClCCN1CCCC1 as the compound, how does the Potency read?
A: Its Potency is “inactive”.

Q: Which Potency does the source give for O=C(Cl)CCl here?
A: The Potency was “inactive”.

Q: Which Potency does the source give for CC[C@@H](CO)NC(=O)[C@@H]1C=C2c3cccc4c3c(cn4C)C[C@H]2N(C)C1 here?
A: Its Potency is “inactive”.

Q: For COc1cc(CC(C)N)cc(OC)c1OC (stereo not given), which Potency is on record?
A: The Potency was “inactive”.

Q: Which Potency does the source give for CCOC(=O)C(Cl)Cc1cc(-n2nc(C)n(C(F)F)c2=O)c(F)cc1Cl (stereo not given) here?
A: Its Potency is “inactive”.

Q: For C#CCOC(=O)/C=C(C)/C=C/CC(C)CCCC(C)C (stereo not given), which Potency is on record?
A: The Potency was “inactive”.

Q: For O=C(Cl)C(Cl)Cl, which Potency is on record?
A: Its Potency is “inactive”.

Q: For COc1ccccc1OC, which Potency is on record?
A: Its Potency is “inactive”.

Q: For CCOC1Oc2ccc(OS(C)(=O)=O)cc2C1(C)C (stereo not given), which Potency is on record?
A: The Potency was “inactive”.

Q: For CCOC(=O)CCl, which Potency is on record?
A: Its Potency is “inactive”.

Q: For CCOC(=O)N(C)N=O, which Potency is on record?
A: The Potency was “inactive”.

Q: Which Potency does the source give for C=CCC1(C(C)CC)C(=O)NC(=O)NC1=O (stereo not given) here?
A: The Potency was “inactive”.

Q: With CC(Cl)(Cl)Cl as the compound, how does the Potency read?
A: The Potency was “inactive”.

Q: For CCCOC(=O)Cc1ccc(OCC(=O)N(CC)CC)c(OC)c1, which Potency is on record?
A: The Potency was “inactive”.

Q: With C[C@]12C=CC(=O)C=C1CC[C@@H]1[C@@H]2CC[C@@]2(C)[C@H]1CC[C@]2(C)O as the compound, how does the Potency read?
A: The Potency was “inactive”.

Q: With CCC(=O)c1ccc(Cl)cc1 as the compound, how does the Potency read?
A: The Potency was “inactive”.

Q: Which Potency does the source give for NNC(N)=O here?
A: The Potency was “inactive”.

Q: For CCCOc1nn(C(=O)NS(=O)(=O)c2ccccc2C(=O)OC)c(=O)n1C, which Potency is on record?
A: The Potency was “inactive”.

Q: For O=C/C=C/c1ccco1, which Potency is on record?
A: The Potency was “inactive”.

Q: With O=C(Cl)c1ccccc1 as the compound, how does the Potency read?
A: Its Potency is “inactive”.

Q: For CCCC(C)C1(CC)C(=O)N=C(S)NC1=O (stereo not given), which Potency is on record?
A: Its Potency is “inactive”.

Q: Which Potency does the source give for CCC(CC)(CNC(=O)CCCO)c1cccc(OC)c1 here?
A: Its Potency is “inactive”.

Q: For CCN[C@@H](C)Cc1cccc(C(F)(F)F)c1, which Potency is on record?
A: The Potency was “inactive”.

Q: For COc1ccc2c(C(=O)c3ccc(Cl)cc3)c(C)n(CC(=O)O)c2c1, which Potency is on record?
A: Its Potency is “inactive”.

Q: For CCOC(=O)CC(SP(=S)(OC)OC)C(=O)OCC (stereo not given), which Potency is on record?
A: The Potency was “inactive”.

Q: With CCSC(=O)Cl as the compound, how does the Potency read?
A: Its Potency is “inactive”.

Q: For CC(C)(C)C(=O)Cl, which Potency is on record?
A: The Potency was “inactive”.

Q: For Nc1c(Cl)c(F)nc(OCC(=O)O)c1Cl, which Potency is on record?
A: Its Potency is “inactive”.

Q: With CCC(C(N)=O)N1CCCC1=O (stereo not given) as the compound, how does the Potency read?
A: The Potency was “inactive”.

Q: Which Potency does the source give for CCCCS(=O)(=O)Cl here?
A: The Potency was “inactive”.

Q: With CC(C)(N)Cc1ccccc1Cl as the compound, how does the Potency read?
A: The Potency was “inactive”.

Q: Which Potency does the source give for CC1NCCOC1c1ccccc1 (stereo not given) here?
A: The Potency was “inactive”.

Q: Which Potency does the source give for NC(=O)OCCCc1ccccc1 here?
A: The Potency was “inactive”.

Q: Which Potency does the source give for CCN(CCO)CCO here?
A: Its Potency is “inactive”.
